Holding throughout (conditions): mRNA level, 48 h; actives raise or lower the signal
Read-out in assay [1]: JUN Transcription Factor, JUN (gene 3725)
The assay can be described thus: LTEA_HepaRG_JUN: Life Technologies and Expression Analysis (LTEA) Assay for JUN Transcription Factor using HepaRG (AID 2283513). In outline: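 Differentiated HepaRG cells were exposed to chemicals for 48 h in serum-free induction medium, 8 concentrations from 100 uM in half-log steps, 0.5% DMSO vehicle, in duplicate. JUN mRNA was quantified by TaqMan qRT-PCR, normalized to ACTB, GAPDH, POLR2A.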

Read-out in assay [2]: Lipase C (LIPC), LIPC (gene 3990)
In words: LTEA_HepaRG_LIPC: Life Technologies and Expression Analysis (LTEA) Assay for Lipase C (LIPC) using HepaRG (AID 2283514). In outline: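 Differentiated human HepaRG cells in serum-free induction medium were exposed in duplicate for 48 h to eight concentrations (top 100 uM, half-log steps, 0.5% DMSO). LIPC mRNA was quantified by TaqMan qRT-PCR, normalized to ACTB, GAPDH and POLR2A, with bidirectional fitting versus DMSO.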

Read-out in assay [3]: Lipoprotein lipase (LPL), LPL (gene 4023)
The assay can be described thus: LTEA_HepaRG_LPL: Life Technologies and Expression Analysis (LTEA) Assay for Lipoprotein lipase (LPL) using HepaRG (AID 2283515). In outline:
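Differentiated human HepaRG cells in serum-free induction medium were exposed in duplicate for 48 h to eight half-log concentrations (top 100 uM) in 0.5% DMSO. LPL mRNA was quantified by TaqMan qRT-PCR, normalized to ACTB, GAPDH and POLR2A.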

Read-out in assay [4]: MicroRNA 122 (MIR122), gene 406906
The assay can be described thus: LTEA_HepaRG_MIR122: Life Technologies and Expression Analysis (LTEA) Assay for MicroRNA 122 (MIR122) using HepaRG (AID 2283516). Note: the transcript read is the microRNA miR-122. In a few lines:
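Differentiated human HepaRG cells were exposed 48 h in serum-free induction medium to eight half-log concentrations (top 100 uM, 0.5% DMSO). Transcript level was measured by TaqMan qRT-PCR, normalized to ACTB, GAPDH and POLR2A, and fitted bidirectionally versus DMSO.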

Read-out in assay [5]: matrix metalloproteinase-10 (MMP10), MMP10 (gene 4319)
The assay can be described thus: LTEA_HepaRG_MMP10: Life Technologies and Expression Analysis (LTEA) Assay for matrix metalloproteinase-10 (MMP10) using HepaRG (AID 2283517). In outline:
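HepaRG, collagen I, ~100,000 cells/well; serum-free induction medium; 48 h exposure, duplicate, 8-pt half-log to 100 uM, 0.5% DMSO. Readout: TaqMan qRT-PCR, normalized to ACTB/GAPDH/POLR2A; bidirectional fit vs DMSO.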

Read-out in assay [6]: MYC, MYC (gene 4609)
The assay can be described thus: LTEA_HepaRG_MYC: Life Technologies and Expression Analysis (LTEA) Assay for MYC using HepaRG (AID 2283518). In a few lines:
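Expression changes were scored by TaqMan qRT-PCR with ACTB, GAPDH and POLR2A normalization. Cultures in serum-free induction medium received duplicate 8-point concentration series, highest 100 uM, for 48 h; DMSO (0.5%) served as baseline.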

Read-out in assay [7]: Paternally Expressed 10 (PEG10), PEG10 (gene 23089)
The assay can be described thus: LTEA_HepaRG_PEG10: Life Technologies and Expression Analysis (LTEA) Assay for Paternally Expressed 10 (PEG10) using HepaRG (AID 2283520). In outline:
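Differentiated HepaRG cells, plated 48 h then switched to serum-free induction medium, were exposed in duplicate for 48 h to eight half-log concentrations topping at 100 uM in 0.5% DMSO. PEG10 mRNA was quantified by TaqMan qRT-PCR, normalised to ACTB, GAPDH and POLR2A.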

Read-out in assay [8]: Nuclear factor NF-kappa-B p105 subunit (Homo sapiens) (UniProt P19838)
The assay can be described thus: LTEA_HepaRG_NFKB1: Life Technologies and Expression Analysis (LTEA) Assay for Nuclear Factor Kappa B Subunit 1 (NFKB1) using HepaRG (AID 2283521).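 Note: TaqMan qRT-PCR transcript normalised to ACTB GAPDH and POLR2A housekeeping genes.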 In a few lines:
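Human HepaRG cells receive eight half-log concentrations, highest 100 uM, for 48 h. NFKB1 expression is then quantified by qRT-PCR and analysed for up- or down-regulation relative to 0.5% DMSO vehicle.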

Read-out in assay [9]: Protein phosphatase 2A (PPP2R4), PTPA (gene 5524)
The assay can be described thus: LTEA_HepaRG_PPP2R4: Life Technologies and Expression Analysis (LTEA) Assay for Protein phosphatase 2A (PPP2R4) using HepaRG (AID 2283522). In outline: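 Differentiated HepaRG cells in serum-free induction medium were exposed in duplicate for 48 h to eight concentrations, top 100 uM with half-log dilutions, in 0.5% DMSO. PPP2R4 mRNA was quantified by TaqMan qRT-PCR, normalized to ACTB, GAPDH and POLR2A.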

Read-out in assay [10]: Phosphatase and tensin (PTEN), PTEN (gene 5728)
In words: LTEA_HepaRG_PTEN: Life Technologies and Expression Analysis (LTEA) Assay for Phosphatase and tensin (PTEN) using HepaRG (AID 2283523). In outline:
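Differentiated human HepaRG cells, plated 48 h then switched to serum-free induction medium, were exposed in duplicate for 48 h to eight half-log concentrations up to 100 uM in 0.5% DMSO. PTEN mRNA measured by TaqMan qRT-PCR, normalized to ACTB/GAPDH/POLR2A, bidirectional fit versus DMSO.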

Read-out in assay [11]: solute carrier (SLC22A1), SLC22A1 (gene 6580)
The assay can be described thus: LTEA_HepaRG_SLC22A1: Life Technologies and Expression Analysis (LTEA) Assay for solute carrier (SLC22A1) using HepaRG (AID 2283524). In outline:
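Human HepaRG cells were plated 48 h, switched to serum-free induction medium, then exposed in duplicate for 48 h to 8-point half-log series from 100 uM in 0.5% DMSO. SLC22A1 mRNA measured by qRT-PCR, normalized to ACTB/GAPDH/POLR2A, fitted bidirectionally versus DMSO.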

Read-out in assay [12]: Pyruvate Dehydrogenase Kinase 4 (PDK4), PDK4 (gene 5166)
In words: LTEA_HepaRG_PDK4: Life Technologies and Expression Analysis (LTEA) Assay for Pyruvate Dehydrogenase Kinase 4 (PDK4) using HepaRG (AID 2283525). In a few lines:
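Differentiated human HepaRG cells, pre-cultured 48 h, were exposed in duplicate for 48 h in serum-free induction medium to eight half-log concentrations up to 100 uM in 0.5% DMSO. PDK4 mRNA was quantified by qRT-PCR, normalized to ACTB, GAPDH and POLR2A, bidirectional fitting versus DMSO.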

Read-out in assay [13]: NAD(P)H dehydrogenase [quinone] 1 (NQO1), NQO1 (gene 1728)
In words: LTEA_HepaRG_NQO1: Life Technologies and Expression Analysis (LTEA) Assay for NAD(P)H dehydrogenase [quinone] 1 (NQO1) using HepaRG (AID 2283526). In outline:
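Differentiated HepaRG cells, plated 48 h and then switched to serum-free induction medium, were exposed in duplicate for 48 h to 8-point half-log concentrations up to 100 uM in 0.5% DMSO. mRNA measured by qRT-PCR, normalized to ACTB, GAPDH, POLR2A; bidirectional fit versus DMSO.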

Read-out in assay [14]: Nuclear factor erythroid 2-related factor 2 (Homo sapiens) (UniProt Q16236)
In words: LTEA_HepaRG_NFE2L2: Life Technologies and Expression Analysis (LTEA) Assay for Nuclear factor erythroid 2-related factor 2 (NFE2L2) Transcription Factor using HepaRG (AID 2283527).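 Note: TaqMan qRT-PCR transcript level normalised to ACTB GAPDH and POLR2A housekeeping genes.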 In outline:
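Differentiated human HepaRG cells in serum-free induction medium were exposed for 48 h to eight concentrations (top 100 uM, half-log dilutions, 0.5% DMSO), in duplicate. NFE2L2 mRNA was quantified by TaqMan qRT-PCR, normalized to ACTB, GAPDH and POLR2A, with bidirectional fitting versus DMSO.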

Read-out in assay [15]: succinate dehydrogenase complex iron sulfur subunit B (SDHB), SDHB (gene 6390)
In words: LTEA_HepaRG_SDHB: Life Technologies and Expression Analysis (LTEA) Assay for succinate dehydrogenase complex iron sulfur subunit B (SDHB) using HepaRG (AID 2283528). In a few lines:
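A human HepaRG culture in serum-free induction medium received test chemicals for 48 h over an eight-point range capped at 100 uM. SDHB expression change was quantified by qRT-PCR.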

Read-out in assay [16]: Signal transducer and activator of transcription 3 (Homo sapiens) (UniProt P40763)
The assay can be described thus: LTEA_HepaRG_STAT3: Life Technologies and Expression Analysis (LTEA) Assay for Signal transducer and activator of transcription (STAT3) using HepaRG (AID 2283529). In outline: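 Differentiated human HepaRG cells in serum-free induction medium were exposed in duplicate for 48 h to eight half-log concentrations up to 100 uM in 0.5% DMSO. STAT3 mRNA was quantified by TaqMan qRT-PCR, normalized to ACTB, GAPDH and POLR2A, and fitted bidirectionally against DMSO.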

Read-out in assay [17]: solute carrier (SLCO1B1), SLCO1B1 (gene 10599)
In words: LTEA_HepaRG_SLCO1B1: Life Technologies and Expression Analysis (LTEA) Assay for solute carrier (SLCO1B1) using HepaRG (AID 2283530). In a few lines: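 Human HepaRG cultures treated for 48 h with an eight-concentration half-log series topping at 100 uM; SLCO1B1 measured by qRT-PCR and fitted bidirectionally relative to DMSO.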

Read-out in assay [18]: sulfotransferase 2A1 (SULT2A1), SULT2A1 (gene 6822)
In words: LTEA_HepaRG_SULT2A1: Life Technologies and Expression Analysis (LTEA) Assay for sulfotransferase 2A1 (SULT2A1) using HepaRG (AID 2283531). In outline:
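Gene-expression endpoint in a human liver cell line: SULT2A1 mRNA change after 48 h chemical treatment, curves fitted in both directions relative to 0.5% DMSO vehicle. Concentrations spanned eight half-log steps from 100 uM.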

Read-out in assay [19]: Transforming Growth Factor (TGFA), TGFA (gene 7039)
In words: LTEA_HepaRG_TGFA: Life Technologies and Expression Analysis (LTEA) Assay for Transforming Growth Factor (TGFA) using HepaRG (AID 2283532). In a few lines: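 Differentiated human HepaRG cells, plated 48 h then switched to serum-free induction medium, were exposed in duplicate for 48 h to 8-point half-log series from 100 uM in 0.5% DMSO. TGFA mRNA measured by qRT-PCR, normalized to ACTB/GAPDH/POLR2A, bidirectional fit versus DMSO.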

Read-out in assay [20]: matrix metalloproteinase-3 (MMP3), MMP3 (gene 4314)
In words: LTEA_HepaRG_MMP3: Life Technologies and Expression Analysis (LTEA) Assay for matrix metalloproteinase-3 (MMP3) using HepaRG (AID 2283519). In outline:
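Differentiated human HepaRG cells, plated 48 h on collagen I, were exposed in duplicate for 48 h in serum-free induction medium to eight half-log concentrations up to 100 uM in 0.5% DMSO. MMP3 mRNA was quantified by TaqMan qRT-PCR, normalised to ACTB, GAPDH and POLR2A.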

The results in this text go back to PubChem BioAssay (EPA / NIEHS).

Molecules are shown by their SMILES. Calls of active or inactive are those of the source. Rule for the calls: active = hit-call score of the fitted dose curve at least 0.9, where 1 is the maximum; inactive = score below 0.9.

Sequence of Nuclear factor erythroid 2-related factor 2 (Homo sapiens) (Q16236 whole entry, looked up): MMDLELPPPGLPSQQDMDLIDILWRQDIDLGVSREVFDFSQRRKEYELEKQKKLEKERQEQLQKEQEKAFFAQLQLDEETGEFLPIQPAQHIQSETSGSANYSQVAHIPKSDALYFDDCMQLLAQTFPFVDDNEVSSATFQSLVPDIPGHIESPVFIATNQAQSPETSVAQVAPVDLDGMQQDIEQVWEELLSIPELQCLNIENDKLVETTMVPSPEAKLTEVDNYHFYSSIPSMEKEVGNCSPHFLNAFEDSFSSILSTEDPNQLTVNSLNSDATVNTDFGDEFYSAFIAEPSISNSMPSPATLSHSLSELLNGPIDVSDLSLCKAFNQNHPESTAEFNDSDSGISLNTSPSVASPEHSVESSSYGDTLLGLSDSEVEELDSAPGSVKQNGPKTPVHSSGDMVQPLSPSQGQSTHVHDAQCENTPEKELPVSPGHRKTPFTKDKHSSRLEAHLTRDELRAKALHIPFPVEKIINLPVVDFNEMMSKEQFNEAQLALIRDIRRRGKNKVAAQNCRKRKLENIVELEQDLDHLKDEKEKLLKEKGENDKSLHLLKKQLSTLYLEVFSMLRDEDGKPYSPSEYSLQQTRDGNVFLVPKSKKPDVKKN
Sequence of Signal transducer and activator of transcription 3 (Homo sapiens) (P40763 whole entry, looked up): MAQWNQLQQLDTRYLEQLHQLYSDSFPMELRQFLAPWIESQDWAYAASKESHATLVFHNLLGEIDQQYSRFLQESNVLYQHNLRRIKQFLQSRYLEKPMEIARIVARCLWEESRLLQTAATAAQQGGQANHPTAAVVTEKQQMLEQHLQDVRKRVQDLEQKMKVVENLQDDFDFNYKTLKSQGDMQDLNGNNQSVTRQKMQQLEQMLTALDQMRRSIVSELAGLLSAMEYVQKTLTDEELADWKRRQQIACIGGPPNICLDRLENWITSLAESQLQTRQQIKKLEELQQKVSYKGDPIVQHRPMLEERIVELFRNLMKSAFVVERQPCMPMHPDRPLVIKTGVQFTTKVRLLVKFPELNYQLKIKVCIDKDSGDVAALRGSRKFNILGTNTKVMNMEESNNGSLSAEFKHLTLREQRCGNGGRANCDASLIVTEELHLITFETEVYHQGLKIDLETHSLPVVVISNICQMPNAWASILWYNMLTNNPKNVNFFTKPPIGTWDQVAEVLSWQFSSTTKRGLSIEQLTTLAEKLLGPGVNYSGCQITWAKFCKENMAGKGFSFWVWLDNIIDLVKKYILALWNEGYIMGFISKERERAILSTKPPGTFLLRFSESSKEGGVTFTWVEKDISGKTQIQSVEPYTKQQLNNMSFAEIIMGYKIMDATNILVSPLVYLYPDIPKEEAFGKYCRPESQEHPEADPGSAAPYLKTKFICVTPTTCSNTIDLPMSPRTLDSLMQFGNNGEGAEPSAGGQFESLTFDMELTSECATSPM
Sequence of Nuclear factor NF-kappa-B p105 subunit (Homo sapiens) (P19838 whole entry, looked up): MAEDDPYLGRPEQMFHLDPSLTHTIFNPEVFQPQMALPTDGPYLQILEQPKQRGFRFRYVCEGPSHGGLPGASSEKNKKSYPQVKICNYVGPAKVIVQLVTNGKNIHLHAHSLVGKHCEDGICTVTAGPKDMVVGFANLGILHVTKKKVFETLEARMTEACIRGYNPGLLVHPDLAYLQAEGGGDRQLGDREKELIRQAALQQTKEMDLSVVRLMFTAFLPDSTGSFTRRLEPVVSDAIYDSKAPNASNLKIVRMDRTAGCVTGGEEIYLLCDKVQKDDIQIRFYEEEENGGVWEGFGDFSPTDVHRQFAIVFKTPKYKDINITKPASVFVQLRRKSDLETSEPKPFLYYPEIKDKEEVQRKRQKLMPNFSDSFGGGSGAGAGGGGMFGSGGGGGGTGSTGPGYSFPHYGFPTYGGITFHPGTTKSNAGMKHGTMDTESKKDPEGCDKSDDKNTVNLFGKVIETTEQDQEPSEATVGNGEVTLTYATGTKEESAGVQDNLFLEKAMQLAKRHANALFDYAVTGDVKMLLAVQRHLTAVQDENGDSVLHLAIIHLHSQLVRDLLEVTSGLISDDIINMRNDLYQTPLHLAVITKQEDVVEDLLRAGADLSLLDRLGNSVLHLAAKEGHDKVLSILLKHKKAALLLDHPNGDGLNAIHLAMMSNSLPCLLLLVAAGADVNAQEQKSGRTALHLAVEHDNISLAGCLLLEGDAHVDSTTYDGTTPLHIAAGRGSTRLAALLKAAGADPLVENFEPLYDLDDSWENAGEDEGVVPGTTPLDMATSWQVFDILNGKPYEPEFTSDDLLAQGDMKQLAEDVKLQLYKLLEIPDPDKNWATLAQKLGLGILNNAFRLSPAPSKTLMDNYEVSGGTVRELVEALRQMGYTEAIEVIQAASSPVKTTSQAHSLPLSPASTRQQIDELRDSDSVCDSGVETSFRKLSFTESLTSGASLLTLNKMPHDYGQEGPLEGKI

For the molecule `CCNc1ccccc1`, the molecule was classed as inactive in assay [1], in [2], in [3], in assay [4], in [5] and in assay [6]. The call in [7], in assay [8], in assay [9], in assay [10], in [11] and in assay [12] was inactive. Moreover, the result in assay [13], in [14], in assay [15], in [16], in [17] and in [18] was inactive. In addition, in [19], the outcome was inactive.
Broadly, the AC50 is the midpoint of the concentration-response curve, whichever way the signal moves. Regarding `Cc1ccc(N)cc1O`, the call in assay [1], in [2], in assay [4], in assay [5], in assay [6] and in [20] was inactive. Moreover, the call in assay [7], in assay [9], in assay [10], in assay [11], in assay [12] and in assay [13] was inactive. The molecule was classed as inactive in assay [14], in assay [15], in assay [16], in assay [17], in assay [18] and in [19]. Also, the AC50 in [3] was 31.8 µM (active).
Consider `O=C(O)CC(O)C(=O)O` (stereo not given), for which the result in assay [1], in assay [2], in assay [3], in [4], in assay [5] and in [6] was inactive. Moreover, the outcome in assay [20], in assay [7], in assay [9], in assay [10], in [11] and in assay [12] was inactive. Besides, the call in assay [13], in assay [14], in [15], in assay [16], in assay [17] and in assay [18] was inactive. Moreover, the call in assay [19] was inactive.
As to `CC(C)CCCCCCOC(=O)c1ccc(C(=O)OCCCCCCC(C)C)c(C(=O)OCCCCCCC(C)C)c1`, the molecule was classed as inactive in [1], in assay [2], in [3], in assay [4], in assay [5] and in assay [6]. Further, the call in [20], in assay [7], in assay [9], in [10], in assay [11] and in assay [12] was inactive. The result in [13], in assay [14], in [15], in [16], in assay [17] and in [19] was inactive.
